In PubChem BioAssay (NCI) one finds growth data, which are given here for nine compounds.

The panel holds about 83,000 compounds, 20% with a hit somewhere; the sample as a whole holds those more often.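 Percent growth is the endpoint: 0 to 100 indicates growth inhibition (40 means 60% inhibition), 0 means no net growth, and negative values indicate cell death.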 Unmarked numbers belong to inactive results. Active and inactive are the calls of the source. How the source made its calls: active means growth percent below 10; inactive means the rest.

Among the test systems are RPMI-8226 leukemia; OVCAR-8 ovarian; OVCAR-5 ovarian; OVCAR-4 ovarian; SK-OV-3 ovarian; IGROV1 ovarian; OVCAR-3 ovarian; HS 578T breast; NCI/ADR-RES ovarian; T-47D breast; BT-549 breast; MDA-MB-435 melanoma; SW-620 colon; MCF7 breast; HCT-116 colon; HCC-2998 colon; KM12 colon.
Common to all, as to assay: NCI-60 one-dose screen, 48 h (100 = growth as untreated, 0 = no growth, -100 = all killed)
What all share (conditions): 10 µM unless noted

Take `O=C(CSC(=S)N1CCCCC1)Nc1ccccc1`: the growth with RPMI-8226 leukemia was 84.6%; with OVCAR-8 ovarian, 99.4%; in the assay on OVCAR-5 ovarian, 106%; in the assay on OVCAR-4 ovarian, 109%; with SK-OV-3 ovarian, 106%; in the assay with IGROV1 ovarian, 103%. The growth in the assay on OVCAR-3 ovarian is 107%; in the assay on HS 578T breast it was 106%; in the assay on NCI/ADR-RES ovarian it was 102%; in the assay with T-47D breast, 81.7%; with BT-549 breast, 101%; with MDA-MB-435 melanoma, 110%. Further, the growth with SW-620 colon was 102%; in the assay on MCF7 breast, 99.8%; with HCT-116 colon, 92.4%; with HCC-2998 colon, 98.2%; in the assay on KM12 colon, 95.8%.
On to `O=c1[nH]c(-c2cccc(F)c2)cc2cc(F)ccc12`, for which the growth with RPMI-8226 leukemia is 22.5%; with OVCAR-8 ovarian it was 30.2%; with OVCAR-5 ovarian, 48.4%; in the assay on OVCAR-4 ovarian, 63.4%; in the assay on SK-OV-3 ovarian it was 26.1%; in the assay on IGROV1 ovarian, 40.1%. In addition, the growth was -11.9% (active) with OVCAR-3 ovarian; 34.7% in the assay on HS 578T breast; 6.86% (active) in the assay with NCI/ADR-RES ovarian; 49.8% in the assay on T-47D breast; 66.5% in the assay on BT-549 breast; -25.5% (active) in the assay on MDA-MB-435 melanoma. The growth in the assay with SW-620 colon was 26.9%; with MCF7 breast, 13.6%; in the assay with HCT-116 colon, 25.4%; with HCC-2998 colon, 44.6%; in the assay with KM12 colon, 23.6%.
As for `CC(=O)Nc1c(C(=O)Nc2ccccc2)sc2nc3c(cc12)C(OC(C)=O)CCC3` (stereo not drawn), the growth is 107% in the assay with RPMI-8226 leukemia; 105% in the assay with OVCAR-8 ovarian; 108% with OVCAR-5 ovarian; 108% with OVCAR-4 ovarian; 46.6% in the assay with SK-OV-3 ovarian; 109% in the assay on IGROV1 ovarian. The growth in the assay on OVCAR-3 ovarian is 104%; with HS 578T breast it was 102%; in the assay on NCI/ADR-RES ovarian, 88.4%; in the assay with T-47D breast, 93.5%; with BT-549 breast it was 83.6%; in the assay with MDA-MB-435 melanoma, 35.3%. Also, the growth in the assay with SW-620 colon was 97.4%; in the assay with MCF7 breast, 97.6%; in the assay with HCT-116 colon, 104%; in the assay on HCC-2998 colon, 68.7%; with KM12 colon, 80.2%.
Consider `CC(C)(C)c1ccc2oc(=O)n(SC(Cl)(Cl)Cl)c2c1`, for which the growth in the assay on RPMI-8226 leukemia was 102%; with OVCAR-8 ovarian it was 111%; in the assay with OVCAR-5 ovarian, 105%; in the assay with OVCAR-4 ovarian, 106%; in the assay with SK-OV-3 ovarian it was 102%; in the assay with IGROV1 ovarian, 111%. The growth is 106% with OVCAR-3 ovarian; 119% with HS 578T breast; 100% in the assay with NCI/ADR-RES ovarian; 93.4% with T-47D breast; 98.2% in the assay with BT-549 breast; 107% in the assay on MDA-MB-435 melanoma. For the same compound, the growth in the assay with SW-620 colon was 76.5%; in the assay on MCF7 breast, 86.4%; in the assay on HCT-116 colon, 103%; in the assay with HCC-2998 colon, 96.5%; in the assay with KM12 colon it was 95.2%.
As to `O=C(/C(=C/c1ccc([N+](=O)[O-])cc1)SCc1ccccc1)c1ccc(Cl)cc1`, the growth in the assay with RPMI-8226 leukemia is -15.8% (active); in the assay with OVCAR-8 ovarian, 76.2%; with OVCAR-5 ovarian it was 95.4%; with OVCAR-4 ovarian it was 74.5%; with SK-OV-3 ovarian it was 87.6%; with IGROV1 ovarian, 57%. Besides, the growth is 70.6% in the assay on OVCAR-3 ovarian; 75.7% in the assay on HS 578T breast; 62% in the assay with NCI/ADR-RES ovarian; 47.8% with T-47D breast; 89.2% with BT-549 breast; 85.7% in the assay with MDA-MB-435 melanoma. Further, the growth was 4.23% (active) in the assay with SW-620 colon; 7.72% (active) in the assay with MCF7 breast; 30.5% in the assay with HCT-116 colon; 97.3% in the assay on HCC-2998 colon; 65.6% with KM12 colon.
On to `COC(=O)c1ccc(NC(=O)CSc2nc(-c3ccc(F)cc3)nc3ccccc23)cc1`, for which the growth with RPMI-8226 leukemia was 44.9%; in the assay on OVCAR-8 ovarian it was 82.2%; in the assay with OVCAR-5 ovarian, 107%; with OVCAR-4 ovarian, -31.5% (active); in the assay with SK-OV-3 ovarian it was 90.9%; in the assay with IGROV1 ovarian, 90.9%. The growth in the assay with OVCAR-3 ovarian was 16.8%; with HS 578T breast, 82.8%; with NCI/ADR-RES ovarian, 88%; with T-47D breast it was 67.7%; with BT-549 breast it was 81.5%; with MDA-MB-435 melanoma it was 68.1%. The growth with SW-620 colon was 79.6%; in the assay with MCF7 breast it was 61.1%; with HCT-116 colon it was 49.8%; in the assay with HCC-2998 colon, 102%; in the assay on KM12 colon it was 73.9%.
Take `O=C(/C(=C\c1c(-c2ccccc2)[nH]c2ccccc12)S(=O)(=O)c1ccccc1)c1ccccc1`: the growth was -34.2% (active) in the assay with RPMI-8226 leukemia; 66.2% with OVCAR-8 ovarian; 83.1% in the assay on OVCAR-5 ovarian; 42.8% in the assay with OVCAR-4 ovarian; 23.1% with SK-OV-3 ovarian; 78.7% in the assay on IGROV1 ovarian. The growth was 56.3% with OVCAR-3 ovarian; 72.1% in the assay with HS 578T breast; 43.4% in the assay with NCI/ADR-RES ovarian; 22.2% in the assay on T-47D breast; 47.7% in the assay with BT-549 breast; 17.2% in the assay on MDA-MB-435 melanoma. Besides, the growth was 53% in the assay on SW-620 colon; 40.7% in the assay on MCF7 breast; 33% with HCT-116 colon; 73.1% in the assay on HCC-2998 colon; 27% with KM12 colon.
On to `O=CN1N=C(c2ccc(Cl)cc2)CC1c1cccc(Nc2ccnc3cc(C(F)(F)F)ccc23)c1` (stereo not drawn), for which the growth with RPMI-8226 leukemia was 26.4%; with OVCAR-8 ovarian it was 52.8%; with OVCAR-5 ovarian, 99.7%; with OVCAR-4 ovarian, 36.1%; in the assay with SK-OV-3 ovarian it was 72.4%; in the assay with IGROV1 ovarian, 74.2%. Also, the growth in the assay with OVCAR-3 ovarian was 62.2%; with HS 578T breast, 87.7%; with NCI/ADR-RES ovarian, 55.4%; in the assay on T-47D breast it was 42.6%; in the assay with BT-549 breast, 53.9%; in the assay on MDA-MB-435 melanoma, 54.3%. In addition, the growth was 89.8% in the assay on SW-620 colon; 38% in the assay with MCF7 breast; 56.3% in the assay on HCT-116 colon; 76.7% with HCC-2998 colon; 59.2% with KM12 colon.
`C=C(C)[C@@H]1CC[C@]2(C(=O)O)CC[C@]3(C)[C@H](CC[C@@H]4[C@@]5(C)C[C@@H](CC#Cc6ccccc6)C(=O)C(C)(C)[C@@H]5CC[C@]43C)[C@@H]12`: the growth in the assay with RPMI-8226 leukemia was 15.3%; in the assay on OVCAR-8 ovarian, 26.5%; in the assay with OVCAR-5 ovarian, 65.4%; in the assay with OVCAR-4 ovarian it was 41.3%; with SK-OV-3 ovarian it was 42.9%; in the assay on IGROV1 ovarian it was 61.1%. In addition, the growth with OVCAR-3 ovarian is 17.9%; in the assay on HS 578T breast, 55.4%; in the assay with NCI/ADR-RES ovarian, 42.1%; with T-47D breast it was 22.5%; with BT-549 breast, 40.7%; in the assay with MDA-MB-435 melanoma it was 66.8%. In addition, the growth is 27.3% in the assay with SW-620 colon; 15.5% with MCF7 breast; 9.07% (active) in the assay with HCT-116 colon; 29% in the assay on HCC-2998 colon; 27.9% in the assay on KM12 colon.
